Assay outcomes deposited in PubChem by National Center for Advancing Translational Sciences (NCATS).
An excerpt weighted towards active compounds, which were near 19% of everything screened.
Giardia killer: Giardia lamblia killing; Giardia lamblia trophozoite viability; activity change, % at 7.66 µM, hits read low; hit rate 0.15% among 340,000; AID 540267; in the data active = activity change below about -80%; inconclusive = between about -30% and that limit;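 note: parasites exposed to compound for two days anaerobically before the ATP read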
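Anaerobic 48 hrs incubation at 37 deg C of 100 trophozoites/well with test compounds; ATPLite 1-Step luminescence, 15-30 min RT, reports cellular ATP as viability.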
TDP1 cell noCPT: qHTS for Inhibitors of human tyrosyl-DNA phosphodiesterase 1 (TDP1): qHTS in cells in absence of CPT | DT40 Tdp1-/- hTDP1 cells, no CPT, ATP luminescence, 48 h | Potency, µM (titrated, usually from 46.2 µM), inactives show top-dose activity change, negative = growth inhibition, hits mostly inhibitors | hit rate 15% among 420,000 | AID 686978, 2013; note: potency is the fitted concentration of half-maximal effect; nearly all actives have a fitted effect of over 55% in size
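Readout: luminescence from CellTiter-Glo after 30 min in the dark at RT. Cells: DT40 Tdp1-/- with stable hTDP1, 400/well. Exposure: compounds alone, ≥48 hr, 37 °C.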
TDP1 inh: inhibitors of human tyrosyl-DNA phosphodiesterase TDP1. Q9NUW8. hit rate 0.28% among 350,000. recombinant TDP1, AlphaScreen DNA substrate cleavage. Potency, µM (titrated, usually from 130 µM), for the others: at the top dose activity change, negative = inhibition, most hits filed as inhibitors. AID 485290; note: potency is the fitted concentration of half-maximal effect; nearly all actives have a fitted effect of over 40% in size
Target sequence (Q9NUW8 whole entry, looked up): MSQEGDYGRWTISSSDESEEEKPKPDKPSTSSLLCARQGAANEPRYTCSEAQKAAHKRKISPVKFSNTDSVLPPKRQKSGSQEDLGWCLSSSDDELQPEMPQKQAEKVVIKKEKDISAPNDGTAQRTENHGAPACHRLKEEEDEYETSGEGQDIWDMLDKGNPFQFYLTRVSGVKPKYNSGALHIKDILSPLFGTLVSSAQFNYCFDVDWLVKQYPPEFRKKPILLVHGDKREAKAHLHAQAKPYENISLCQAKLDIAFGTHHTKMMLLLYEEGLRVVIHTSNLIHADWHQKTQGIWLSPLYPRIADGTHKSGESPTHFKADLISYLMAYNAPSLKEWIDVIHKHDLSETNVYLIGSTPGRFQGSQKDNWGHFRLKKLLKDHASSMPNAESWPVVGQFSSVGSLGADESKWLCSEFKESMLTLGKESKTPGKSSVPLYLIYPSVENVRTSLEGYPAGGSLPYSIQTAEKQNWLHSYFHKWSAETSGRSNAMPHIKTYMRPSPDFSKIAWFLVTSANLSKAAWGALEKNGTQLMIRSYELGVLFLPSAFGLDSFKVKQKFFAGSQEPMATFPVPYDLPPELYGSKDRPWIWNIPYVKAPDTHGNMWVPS
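Signal: AlphaScreen proximity between streptavidin donor and anti-FITC acceptor beads on intact substrate. Reaction: Tdp1 1 nM, substrate 15 nM final, 5 min RT after 15 min compound preincubation.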
DT40 TDP1 CPT: growth inhibition of DT40 Tdp1-/-;hTDP1 cells with camptothecin (screen for TDP1 inhibitors); chicken DT40 Tdp1-/-;hTDP1 cells + 20 nM CPT, ATP luminescence, 48 h; Potency, µM (top dose mostly 46.2 µM), without a hit: at the highest dose activity change, negative = growth inhibition, hits mostly inhibitors; hit rate 12% among 420,000; AID 686979; note: potency is the fitted concentration of half-maximal effect; nearly all actives have a fitted effect of over 55% in size
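Chicken DT40 Tdp1-/- cells stably complemented with human TDP1 were seeded at 400 cells/well in medium containing 20 nM camptothecin, exposed to pin-transferred compounds, and grown at 37 °C for at least 48 hr. Viability was read as ATP luminescence.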
ELG1 DNA repair: inhibitors of ELG1-dependent DNA repair in HEK293T cells; HEK293T ELG1-luciferase reporter, luminescence, 16 h; DNA damage induced by 5-fluorouridine; Potency, µM (top dose mostly 46.1 µM), without a hit: at the highest dose activity change, negative = inhibition, actives largely listed as inhibitors; hit rate 2.3% among 330,000; note: potency is the fitted concentration of half-maximal effect; nearly all actives have a fitted effect of over 55% in size
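Reporter activity after DNA damage by 5-fluorouridine is monitored. Compound-treated cells incubate 16 hr at 37 °C, then ONE-Glo is added for 30 min before luminescence reading.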
IL-1B inflam inh: inhibitors of inflammasome signaling (IL-1 beta secretion); AID 743279; THP-1 LPS/ATP IL-1B secretion, AlphaLISA, 16 h; hits give low values; activity change, % at 57.5 µM; hit rate 4.7% among 360,000; in the data active = activity change below about -50%; inconclusive = mostly about -30% to -49%
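THP-1 cells pretreated 1 hr with compounds (up to 57.5 uM final), then stimulated with LPS (250 ng/mL final) plus ATP (1.25 mM final); secreted IL-1B measured by AlphaLISA after 16 hr, decreased signal indicating inhibition.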
Active calls of the source: *; i = inactive; u = inconclusive; x = no result given; [ ] = remark or other dose. Unless noted, calls come from the whole dose curve; as a rule, active = well fitted curve in the direction sought with a large enough effect; inconclusive = small, poorly fitted or top-dose-only effect, or another doubt; inactive = no such curve, though single readings can be large; an effect the other way counts as inactive or inconclusive. % is set by controls: 0 for no effect and ±100 for the full control effect.

SMILES | Giardia killer | TDP1 cell noCPT | TDP1 inh | DT40 TDP1 CPT | ELG1 DNA repair | IL-1B inflam inh
CCn1cc(/C=C(\NC(=O)c2ccccc2Cl)C(=O)NCCCn2ccnc2)c2ccccc21 | x | u | 10% | u | x | x
CC(=O)Nc1ccc(S(=O)(=O)N2CCN(S(=O)(=O)c3ccc(NC(C)=O)cc3)CC2)cc1 | 4 | -3% | x | -2% | 8% | 1
CC(CCc1ccccc1)NC(=O)Cn1cccc1C(=O)c1ccccc1 (stereo unspecified) | 8 | -3% | 5% | -28% | 2% | 18
O=S(=O)(NCc1nc2cccnc2n1Cc1ccccc1Cl)c1ccc2c(c1)CCCC2 | x | 16µM* | 5% | u | x | x
CCCC(=O)NCC1(N(C)C)CCCCC1 | x | u | 4% | -1% | x | x
O=C(CSc1nc2c([nH]c3ccccc32)c(=O)n1-c1ccccc1)Nc1ccc2c(c1)OCCO2 | x | u | 9% | u | x | x
COc1ccc(-n2nc3c(c2NC(=O)c2ccccc2S(=O)(=O)C(F)F)CS(=O)(=O)C3)cc1 | 29 | 7% | 2% | -18% | 0% | i
COc1ccc(C(=O)c2c3ccc(OC)cc3[n+]([O-])n2CCCC(N)=O)cc1 | -7 | -16% | -1% | -1% | 0% | 26
NC(=O)/C(=C\c1ccccc1)NC(=O)c1ccc(NC(=O)c2ccccc2)cc1 | -22 | -3% | 7% | 2% | -5% | 0
Cc1ccc(NC(=O)c2cccs2)cc1NC(=O)c1ccco1 | 17 | -8% | -4% | -9% | -6% | -18
CCCC(=O)N(C)c1ccc(/C=C2\C=Cc3ccccc32)cc1 | x | 2.2µM* | x | 3.2µM* | x | x
CCOCCCNC(=O)c1c(NC(=O)c2cc(=O)c3cc(C)c(C)cc3o2)sc2c1CCC2 | x | u | 5% | -13% | x | x
CC(=O)NCCC(=O)Nc1cc(S(=O)(=O)N2CCOCC2)ccc1Oc1ccc(F)cc1 | -2 | 1% | -16% | 9% | 6% | -8
Cc1ccc(-n2nc3c(c2NC(=O)c2cccs2)CS(=O)(=O)C3)c(C)c1 | 11 | 15% | -1% | 3% | 21% | 4
Cc1c(C(=O)c2ccccc2)c2ccccn2c1CCC#N | -11 | 30% | -2% | -2% | -1% | -5
CC1=C(c2ccc(C)c(C)c2)S(=O)(=O)N=C1N1CCN(c2cccc(C)c2)C(C)C1 (stereo unspecified) | x | 10µM* | 6% | 18µM* | x | x
COc1cccc(C(=O)Nc2cc(NC(=O)c3cccs3)ccc2C)c1OC | u | u | 4% | u | 16µM* | -15
CC(=O)c1ccc(NC(=O)CSc2cn(CC(=O)N3CCCCC3)c3ccccc23)cc1 | x | 21µM* | 8% | u | x | x
Cc1cc(=O)[nH]c(SCC(=O)c2ccc(C(C)C)cc2)n1 | -14 | 18µM* | 0% | -26% | u | 22
Cc1cc(C)n(C(C)CC(=O)Nc2cccc(C#N)c2)n1 (stereo unspecified) | x | -12% | 3% | 1% | x | x
Cc1cc(/C=N/NC(N)=S)c(C)n1-c1ccc(Cl)cc1 | 10 | 18µM* | -3% | 12µM* | -19% | 27
COC(=O)c1ccc2c(c1)N(Cc1nc(-c3ccc(Cl)cc3)oc1C)C(=O)C1CCCN21 (stereo unspecified) | 22 | u | x | 21µM* | x | 20
NC(=O)C12C(=O)NC(=O)C1(C(=O)O)C21CCCC1 (stereo unspecified) | -11 | -3% | x | -1% | x | -9
c1ccc(CNc2nc(NCCOc3ccccc3)c3sccc3n2)cc1 | x | 16µM* | x | 23µM* | x | x
Nc1ccc2ncccc2c1N | -8 | u | 5% | u | 10µM* | 0
SMILES | Giardia killer | TDP1 cell noCPT | TDP1 inh | DT40 TDP1 CPT | ELG1 DNA repair | IL-1B inflam inh
NS(=O)(=O)c1ccc(N/N=C/c2ccc(O)cc2O)c([N+](=O)[O-])c1 | -27 | u | 4% | u | u | -11
CCCSc1nnc(NC(=O)Nc2ccc(F)cc2)s1 | -2 | 21µM* | -3% | 21µM* | 18% | -28
O=C(O)COc1ccc(/C=N/NC(=O)/C(=C/C=C/c2ccccc2)NC(=O)c2ccccc2)cc1 | 14 | 17% | x | -8% | -7% | -8
O=C(CN1C(=O)S/C(=C\c2ccc(C(=O)O)cc2)C1=O)Nc1ccccc1 | -8 | -1% | x | -2% | u | -4
O=C(NCCc1ccc(Cl)cc1)c1ccc2c(c1)N(Cc1ccc(F)cc1Cl)C(=O)CS2 | x | 6.5µM* | 3% | u | x | x
COc1cccc2c1ncc1c(-c3ccc(C)cc3)nn(-c3ccc(F)cc3)c12 | x | 2% | -6% | -3% | x | x
COC(=O)[C@@H]1CCCN1Cc1ccc2c(c1)CN(Cc1ccc3c(c1)CCCN3C)CCO2 | x | -2% | x | 11% | x | x
COc1ccc(N=C2O/C(=C/c3sc(=S)n(CC4CCCO4)c3O)N=C2C#N)cc1 (stereo unspecified) | -8 | 29µM* | 9% | u | -5% | -12
CC(C)C(OC(=O)c1cccs1)C(=O)NCc1ccco1 (stereo unspecified) | -3 | u | 7% | u | 3% | 0
O=C(CSc1nnnn1-c1ccc2c(c1)OCO2)NCc1ccccc1 | -12 | 15µM* | 1% | 15µM* | -28% | 86
OC[C@H]1OC([S-])[C@H](O)[C@@H](O)[C@@H]1O.[Au+] (stereo partly specified) | x | -86% | x | 24µM* | x | x
Cc1ccc(-c2cn3c(n2)sc2cc(C(=O)NCCCN4CCCCC4)ccc23)cc1 | x | 1.3µM* | -3% | 1.3µM* | x | x
Cc1cc2nc(-c3cccc(Br)c3)c(CC(C)(C)C)n2c(C)c1Br | x | -44% | x | u | x | 15
COc1ccc(/C=N/Nc2nnc(Cc3ccc(OC)c(OC)c3)c(=O)[nH]2)cc1 | -14 | 16µM* | 5% | 26µM* | u | 9
Cc1cccc(OCCOC(=O)c2ccc(F)c(S(=O)(=O)N3CCOCC3)c2)c1 | -6 | -15% | -4% | u | -10% | -9
